Bioassay records: PubChem BioAssay, National Center for Advancing Translational Sciences (NCATS)
Pf growth 48h: Primary qHTS for delayed death inhibitors of the malarial parasite plastid, 48 hour incubation; Potency, µM (top dose mostly 28.7 µM), for the others: at the highest dose activity change, negative = inhibition, most hits filed as inhibitors; 310,000 compounds, 5.9% hits; AID 504832, 2011; P. falciparum luciferase growth in erythrocytes, 48 h
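Erythrocytes infected with P. falciparum carrying an integrated firefly luciferase reporter (2% hematocrit, 0.1% parasitemia final) were exposed to compounds in RPMI 1640 with 0.5% Albumax at 37 C, 5% CO2. Growth inhibition was scored as reduced luminescence.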
Pf growth 96h: Primary qHTS for delayed death inhibitors of the malarial parasite plastid, 96 hour incubation; P. falciparum luciferase reporter growth, 96 h; Potency, µM (highest dose often 28.7 µM), for the others: top-dose activity change, negative = inhibition, hits mostly inhibitors; 320,000 compounds, 6.9% hits
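P. falciparum expressing integrated firefly luciferase, in erythrocytes at 2% hematocrit, 0.05% parasitemia, incubated with compounds 96 h at 37 C, 5% CO2. Growth inhibition read as loss of luminescence; two-generation exposure targets delayed-death apicoplast inhibitors.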
HCV inhibitor: qHTS Assay for Inhibitors of Hepatitis C Virus (HCV). AID 651820, 2012. Potency, µM (titrated, usually from 41.8 µM), without a hit: at the highest dose activity change, negative = inhibition, most hits filed as inhibitors. Huh7.5.1 HCVcc-Cre infection, luciferase reporter, 44 h. 340,000 compounds, 3.4% hits
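A cell-based infection assay in which seeded cells (1,000 per well) receive test compound after 4 h, are inoculated with HCVcc-Cre at approximately 0.5 moi, and are incubated 44 h before luminescence detection.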
AMA1-RON2 inh: qHTS for Inhibitors of AMA1-RON; Towards Development of Antimalarial Drug Lead: Primary Screen; Plasmodium falciparum AMA1 (3D7) - RON2 peptide interaction; AlphaScreen AMA1-biotinylated RON2 peptide binding; 360,000 compounds, 0.2% hits; Potency, µM (doses to about 58.2 µM), without a hit: at the top dose activity change, negative = inhibition, hits mostly inhibitors;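 also: 0% = vehicle wells and -100% = peptide control; nearly all actives have a fitted effect of over 45% in size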
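AMA1 (3D7) with his tag at 25 nM final met compounds first, then biotinylated RON2 peptide at 25 nM; detection used donor plus acceptor beads, 10 µg/mL apiece, read by AlphaScreen after 30 min at room temperature.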
Starred values were filed as active, the others as inactive. A selection: hits, their analogues and other compounds. The true share with any hit is near 11%. Calls follow the shape of the dose curve; as a rule, active = well fitted curve in the direction sought with a large enough effect; inconclusive = small, poorly fitted or top-dose-only effect, or another doubt; inactive = no such curve, though single readings can be large; an effect the other way counts as inactive or inconclusive. Unless noted, % is scaled to controls: 0 for no effect and ±100 for the full control effect; potency is read from the fitted curve at half-maximal effect.

Clc1ccc(OCCOCCNCc2ccccc2)cc1Cl was read as Pf growth 48h 52.2%, Pf growth 96h 13.1µM*, HCV inhibitor 3.8% and AMA1-RON2 inh -2.9%.
`CC1Nc2ncnc(N3CCN(c4ccccc4)CC3)c2N(Cc2ccccc2)C1=O` (stereo unspecified) gave Pf growth 48h inconclusive, Pf growth 96h inconclusive, HCV inhibitor 17.7% and AMA1-RON2 inh -1.0%.
`Cc1sc2ncnc(N3CCC(C(=O)NNC(=O)c4ccccc4Cl)CC3)c2c1C` gave Pf growth 48h inconclusive, Pf growth 96h 8.28µM*, HCV inhibitor inconclusive and AMA1-RON2 inh 36.9%.
COc1cccc(-c2nc(N3CCCCC3C)c3ccccc3n2)c1O (stereo unspecified) was read as Pf growth 48h inconclusive, Pf growth 96h 3.2%, HCV inhibitor 8.91µM* and AMA1-RON2 inh -25.6%.
Screening O=C(N/C(=C/c1ccc(F)cc1)C(=O)N1CCOCC1)c1ccco1 returned AMA1-RON2 inh -6.6%.
`CC1(C(=O)NS(=O)(=O)c2ccc(F)cc2F)CCN1C(=O)c1cccc(F)c1` (stereo unspecified) gave AMA1-RON2 inh -1.9%.
`CCCn1c(-c2ccc(C(=O)OC)cc2)nc2c1c(=O)[nH]c(=O)n2Cc1ccccc1` gave Pf growth 48h 9.2%, Pf growth 96h 5.0%, HCV inhibitor -8.8% and AMA1-RON2 inh 10.9%.
Screening CC(C)NC(=O)COc1coc(CN2CCN(c3ccccc3)CC2)cc1=O returned Pf growth 48h 9.0%, Pf growth 96h inconclusive, HCV inhibitor -9.4% and AMA1-RON2 inh -0.5%.
Cc1ccc(NS(=O)(=O)c2ccc3c(c2)NC(=O)C(C)C(=O)N3)c(Cl)c1 (stereo unspecified) was read as Pf growth 48h 6.8%, Pf growth 96h 10.0%, HCV inhibitor 5.2% and AMA1-RON2 inh 19.3%.
For CCOc1ccc(OCc2ccc(C(=O)N/N=C(\C)c3ccccn3)cc2)cc1 the results were Pf growth 48h 0.37µM*, Pf growth 96h 0.37µM*, HCV inhibitor inconclusive and AMA1-RON2 inh 54.3%.
`FC(F)(F)c1cccc(CN2CCCCCC2)c1` gave Pf growth 48h -0.3%, HCV inhibitor 0.5% and AMA1-RON2 inh -14.0%.
CCOc1cc(CNCCO)cc(Br)c1OCc1ccc(Cl)cc1 was read as Pf growth 48h inconclusive, Pf growth 96h 11.7µM*, HCV inhibitor 12.6µM* and AMA1-RON2 inh -11.3%.
CCOC(=O)C1(Cc2cccc(Cl)c2)CCCN(CCO)C1 (stereo unspecified) was read as Pf growth 48h inconclusive, Pf growth 96h inconclusive, HCV inhibitor 12.5% and AMA1-RON2 inh -9.6%.
`CC(C)(C)C(=O)Nc1ccc(NC(=O)C(C)(C)C)cc1` gave Pf growth 48h 4.4%, Pf growth 96h 61.0%, HCV inhibitor 16.6% and AMA1-RON2 inh 0.0%.
Screening Cc1cccc(C)c1N(CC(=O)NCc1ccccc1)C(=O)c1csnn1 returned Pf growth 48h 24.1%, Pf growth 96h inconclusive, HCV inhibitor 11.8% and AMA1-RON2 inh 3.4%.
Screening COc1cc2c(cc1NC(=O)c1cccc([N+](=O)[O-])c1C)oc1ccccc12 returned Pf growth 48h inconclusive, Pf growth 96h -31.1%, HCV inhibitor 2µM* and AMA1-RON2 inh -3.9%.
Screening CC(C)c1c(C(=O)N/N=C/c2ccoc2)nnn1-c1nonc1N returned Pf growth 48h 25.6%, Pf growth 96h -21.0%, HCV inhibitor -25.6% and AMA1-RON2 inh 68.0%.
Screening O=C(NC1CCCCC1)C(c1ccc2ncccc2c1)N(Cc1ccccc1)C(=O)c1ccc2c(c1)OCCO2 (stereo unspecified) returned Pf growth 48h 13.1µM*, Pf growth 96h 10.4µM*, HCV inhibitor inconclusive and AMA1-RON2 inh -5.0%.
For Cn1cc(CNCc2ccccc2OCC(O)CN2CCc3ccccc3C2)cn1 (stereo unspecified) the results were Pf growth 48h inconclusive, Pf growth 96h -10.1%, HCV inhibitor 11.2µM* and AMA1-RON2 inh 1.5%.
`CCOC(=O)C(=O)N=Nc1c(O)n(C)c2ccccc12` gave Pf growth 48h 3.1%, Pf growth 96h -0.7%, HCV inhibitor 8.3% and AMA1-RON2 inh 112.1%.
`COc1cc(C(=O)NCC(=O)NNC(=O)C2COc3ccccc3O2)cc(OC)c1OC` (stereo unspecified) gave Pf growth 48h inconclusive, Pf growth 96h inconclusive, HCV inhibitor 4.1% and AMA1-RON2 inh 84.5%.
Screening COc1ccc(CCNC(=O)c2c(O)c3c([nH]c2=O)CCCC3)cc1OC returned HCV inhibitor -7.2% and AMA1-RON2 inh 30.7%.
C=C(C)CSc1nc2sc3c(c2c(=O)n1-c1ccc(C)cc1)CCN(C)C3 was read as Pf growth 48h 1.31µM*, Pf growth 96h 0.928µM*, HCV inhibitor inconclusive and AMA1-RON2 inh -0.6%.
`O=c1cc(N2CCc3ccccc3C2)[nH]c(=O)n1-c1ccc(Cl)cc1` gave Pf growth 48h 51.5%, Pf growth 96h -19.4%, HCV inhibitor -3.8% and AMA1-RON2 inh -4.6%.
For O=C(Cc1ccc(NC(=O)C2CCCN(C(=O)CCc3ccccc3)C2)cc1)Nc1cccc(C(=O)N2CCCCC2)c1 (stereo unspecified) the results were HCV inhibitor 7.94µM* and AMA1-RON2 inh 3.6%.
COC(=O)N/N=C\c1cc(Br)ccc1OCc1ccccc1 was read as Pf growth 48h 17.2%, Pf growth 96h 51.2%, HCV inhibitor 10µM* and AMA1-RON2 inh 15.7%.
`c1ccc(Oc2nc(-c3ccccn3)nc3ccccc23)cc1` gave Pf growth 48h 1.65µM*, Pf growth 96h 1.31µM*, HCV inhibitor 7.94µM* and AMA1-RON2 inh 54.6%.
For CCN1C(=O)[C@@H]2[C@@H](c3ccc(-c4ccc(C(C)=O)cc4)cc3)N3CCC[C@@]3(C(=O)OC)[C@@H]2C1=O the results were Pf growth 48h 9.28µM*, Pf growth 96h inconclusive, HCV inhibitor -11.1% and AMA1-RON2 inh -6.9%.
Cc1ccc(N2CC(C(=O)N3CCC(C(=O)Nc4nnc(C(C)(C)C)s4)CC3)CC2=O)cc1 (stereo unspecified) was read as Pf growth 48h inconclusive, Pf growth 96h 44.7%, HCV inhibitor -10.1% and AMA1-RON2 inh 0.5%.
For Cc1ccc(S(=O)(=O)Nc2cc(Cl)c(O)c3ncccc23)cc1 the results were Pf growth 48h 7.38µM*, Pf growth 96h -5.1%, HCV inhibitor inconclusive and AMA1-RON2 inh -47.9%.
For CC1=NN(C(=O)c2ccccc2F)C(O)(c2ccc(Cl)cc2)C1 (stereo unspecified) the results were Pf growth 48h -0.1%, Pf growth 96h 13.1µM*, HCV inhibitor -4.9% and AMA1-RON2 inh 63.8%.
